Dicer processing: inhibitors of Dicer pre-microRNA processing, primary screen, biochemical, cat-ELCCA, chemiluminescence | cat-ELCCA pre-miR-21 Dicer processing; active compounds read high | AID 1347074, 2019 | z-score at 25 µM | 47,000 tested, 6% active | Endoribonuclease Dicer (Homo sapiens), Q9UPY3; in the data active means z-score above about 3, passing the limit was not always enough;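 further: plate controls were vehicle for no effect and no enzyme for full effect; higher signal means more uncleaved substrate so more Dicer inhibition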
The depositor's hits bear a star. The full list was thinned out, with hits kept by preference.

Results for COc1ccc(C2Nc3ccccc3NC3=C2C(=O)CC(c2cccs2)C3)cc1 (centres undefined) ?
Dicer processing: 24

Results for O=C1C(=O)C(c2ccccc2)C(=O)C1c1ccccc1 (centres undefined) ?
Dicer processing: 1.6

Results for Cc1cccc(C)c1NC(=O)NCc1ccccc1 ?
Dicer processing: 2

Results for Cc1ccc(Cn2ncc(Br)c2/C=N/NC(=S)NC(C)(C)C)cc1 ?
Dicer processing: -0.09

Results for COc1ccc(C2C(C#N)=C3N=C(N)c4ccccc4N3C3=C2C(=O)CCC3)cc1 (centres undefined) ?
Dicer processing: 1.5

Results for COC(=O)C1=C(C)NC2=C(C(=O)CC(c3ccc(Cl)cc3)C2)C1c1ccc(C)cc1 (centres undefined) ?
Dicer processing: 0.95

What do the screens show for `CCCCc1nc2ccccc2n1CC(=O)O`?
Dicer processing: -1.3

Results for O=S(=O)(Nc1cccc(-c2cn3ccccc3n2)c1)c1ccc(F)cc1 ?
Dicer processing: 1.9

What do the screens show for `CN(C)c1ccc(C(=O)c2ccccc2C(=O)O)c(O)c1`?
Dicer processing: 3.2*

How did Cc1c(C(=O)O)c2ccccc2[nH]c1=O do in these assays?
Dicer processing: 1

How did CC(C)CCSc1nc(N2CCCC2)c2c(c1C#N)CC(C)(C)OC2 do in these assays?
Dicer processing: 3.1*

How did CC1C/C(=N\Nc2cc(Cl)cc(Cl)c2)c2cc(Cl)ccc2S1 (centres undefined) do in these assays?
Dicer processing: 1.4

How did CCC(=O)c1cc(OC)c(OC)cc1OC do in these assays?
Dicer processing: -0.05

What do the screens show for `COCc1nnc(NC(=O)COc2ccc(Cl)cc2)s1`?
Dicer processing: 0.02

How did O=C1c2oc3ccc(F)cc3c(=O)c2C(c2ccc(O)cc2)N1Cc1ccc(F)cc1 (centres undefined) do in these assays?
Dicer processing: -0.02

What do the screens show for `Cc1ccc(S(C)(=O)=NC(=O)CSc2ccc(C(F)(F)F)cn2)cc1` (centres undefined)?
Dicer processing: 0.03

How did COc1ccc2c(c1)-c1nc(C)sc1CC2 do in these assays?
Dicer processing: 0.98

How did CCCCCCCCC(=O)Nc1nc2c(s1)Cc1ccccc1-2 do in these assays?
Dicer processing: -1.7

What do the screens show for `COc1ccc2oc(-c3ccc(C)c(N)c3)nc2c1`?
Dicer processing: 2.1

Results for Nc1ccc(CCc2nc3ccccc3o2)cc1 ?
Dicer processing: 6.6*

What do the screens show for `Oc1ccccc1CNc1nc2ccccc2n1CCN1CCOCC1`?
Dicer processing: 4.1*

How did COC(=O)c1ccc(C2Oc3c(OC)cccc3C3CC(c4cccs4)=NN32)cc1 (centres undefined) do in these assays?
Dicer processing: -1.6

How did Cc1ccc(NS(=O)(=O)c2ccc(Cl)cc2)c([N+](=O)[O-])c1 do in these assays?
Dicer processing: -0.45

How did Cc1c(C(=O)N(Cc2ccccc2)C2CCS(=O)(=O)C2)oc2ccccc12 (centres undefined) do in these assays?
Dicer processing: 1.1

How did CN(C)c1ccc(C2N[C@@H](C(=O)O)C(C)(C)S2)cc1 (some centres undefined) do in these assays?
Dicer processing: 0.59

Results for CCN(CC)c1ccc2c(c1)OC(N)=C(C#N)C2c1ccc(Cl)cc1 (centres undefined) ?
Dicer processing: -0.3

Results for OCCNc1ncnc2ccccc12 ?
Dicer processing: 0.02

Results for Cc1cccc(Oc2ccc(N=Cc3ncc([N+](=O)[O-])n3C)cn2)c1C ?
Dicer processing: 3.8

Results for CCOC(=O)c1c(NC(=O)c2ccco2)sc2c1CCC(C(C)(C)C)C2 (centres undefined) ?
Dicer processing: 0.15

How did COc1ccccc1OCCSc1nc(C)cc(=O)[nH]1 do in these assays?
Dicer processing: 22

How did O=C(NC(=S)N1CCc2ccccc21)c1cncc(C#Cc2ccccc2)c1 do in these assays?
Dicer processing: 3.8*

How did COCCCN=C(Nc1cc(C)c(C)cc1C)SC do in these assays?
Dicer processing: 3.9*

Results for CCOC(CC(=O)NNC(=O)c1ccc(Cl)cc1)OCC ?
Dicer processing: -2.5

How did COc1ccc(C2CC(=O)C3=C(C2)NC(C)=C(C(=O)OC(C)C)C3c2ccc(N(C)C)cc2)cc1 (centres undefined) do in these assays?
Dicer processing: 3.8*

Results for FC(F)(F)c1ccnc(Oc2ccc(/C=N/NC(=S)Nc3cc(Cl)ccc3Cl)cc2)n1 ?
Dicer processing: -0.58

Results for Cc1cc(C)n(-c2ncnc3sc(C)c(-c4ccccc4)c23)n1 ?
Dicer processing: -4.9

How did O=c1c(Cc2ccccc2)c(O)c2ccccc2n1Cc1ccccc1 do in these assays?
Dicer processing: -1.7

Results for Cc1csc2sc(/C=C(\C#N)S(C)(=O)=O)c(C)c12 ?
Dicer processing: 0.16

What do the screens show for `Brc1ccc(-c2nc3ccccn3c2Sc2ccccc2)cc1`?
Dicer processing: -0.62

What do the screens show for `FC(F)(F)c1[nH]ncc1-c1nnnn1-c1ccccc1`?
Dicer processing: 3.3*

How did COc1cc2c(cc1OC)C(C)N(C(=O)CSCC(=O)O)CC2 (centres undefined) do in these assays?
Dicer processing: 0.42

How did CCOc1nc(C)ccc1-c1noc(-c2ccc(OC)c(OC)c2)n1 do in these assays?
Dicer processing: 0.4

What do the screens show for `CN1CCN(C(=O)c2cnn3c2NC(c2ccc(Br)cc2)CC3C(F)(F)F)CC1` (centres undefined)?
Dicer processing: 4.7*

Results for O=c1[nH]nc(SCc2c(F)cccc2Cl)n1-c1ccccc1C(F)(F)F ?
Dicer processing: 0.3

What do the screens show for `COc1ccc(C(=O)N2CCSC2=S)cc1`?
Dicer processing: 0.68

Results for Cc1nn2c3c(cnc2c1-c1ccc(F)cc1)C(=O)CC(c1ccco1)C3 (centres undefined) ?
Dicer processing: 1

Results for Cc1c(S(=O)(=O)Nc2ccccc2C(=O)NCC2CC2)sc2ccc(Cl)cc12 ?
Dicer processing: -0.69

What do the screens show for `Cc1ccccc1Cn1c(SCc2nn[nH]n2)nc2c1c(=O)n(C)c(=O)n2C`?
Dicer processing: 3.5*

How did CC1CC(=O)N(Cc2ccc(Cl)cc2)C(=O)C1 do in these assays?
Dicer processing: 4.7*

How did O=C1CSC(=S)N1CCc1ccc(Cl)cc1 do in these assays?
Dicer processing: -1.2

How did Cn1nc(C(C)(C)C)cc1NC(=O)Nc1ccc(F)cc1 do in these assays?
Dicer processing: 2.2

Results for Fc1ccccc1-c1ncc(-c2ccc(Br)cc2)o1 ?
Dicer processing: -0.93

Results for Nc1ccccc1NC(=O)c1ccccc1O ?
Dicer processing: 0.52

Screening data: PubChem, Center for Chemical Genomics, University of Michigan
